The list is not random: actives were taken first. Their share in the collection is about 4.2%.
PLK1 PBD block – inhibitors of human PLK1 polo-box domain binding. Potency, µM, without a hit: max response, negative = inhibition, hits mostly inhibitors. Plk1 PBD binding of FITC phosphopeptide, fluorescence polarization. P53350. 2.8% of 360,000 active. AID 720504; further: series mostly up to about 57 µM; nearly all actives have a fitted effect of over 65% in size
VDR inh – blocks the human vitamin D receptor; 0.93% of 400,000 active; Potency, µM, for the others: max response, negative = inhibition, usual class: inhibitors; VDR-SRC2-3 peptide fluorescence polarization, 2 h; P11473
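Fluorescence polarization assay of small-molecule disruption of VDR binding to coregulator peptide SRC2-3. Compounds and controls pin-transferred, then read after 2 h incubation at ambient room temperature.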
Sfp inh – blocks B. subtilis Sfp PPTase activity | Q9F4F7 | Biochemical Sfp PPTase activity, qHTS | Potency, µM, for the others: largest response in the series, negative = inhibition, usual class: inhibitors | 3.5% of 310,000 active | AID 1490;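 further: the enzyme is Sfp with the accession as filed and its product quenches rhodamine fluorescence; 0% = enzyme reaction without inhibitor and -100% = no enzyme wells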
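Step 1, compound plus 15 nM Sfp-PPTase, 15 min, room temperature. Step 2, add rhodamine-CoA (5 uM) and BHQ-2-YbbR (12.5 uM). Step 3, read 525/598 nm fluorescence at 0 and 30 min.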
ALOX12 inh – ALOX12 (human) lipoxygenase inhibition; purified 12hLO, xylenol orange hydroperoxide absorbance; Potency, µM (series often up to 108 µM), without a hit: at the highest dose activity change, negative = inhibition, usual class: inhibitors; 1.1% of 580,000 active
Target sequence (P18054 whole entry, looked up): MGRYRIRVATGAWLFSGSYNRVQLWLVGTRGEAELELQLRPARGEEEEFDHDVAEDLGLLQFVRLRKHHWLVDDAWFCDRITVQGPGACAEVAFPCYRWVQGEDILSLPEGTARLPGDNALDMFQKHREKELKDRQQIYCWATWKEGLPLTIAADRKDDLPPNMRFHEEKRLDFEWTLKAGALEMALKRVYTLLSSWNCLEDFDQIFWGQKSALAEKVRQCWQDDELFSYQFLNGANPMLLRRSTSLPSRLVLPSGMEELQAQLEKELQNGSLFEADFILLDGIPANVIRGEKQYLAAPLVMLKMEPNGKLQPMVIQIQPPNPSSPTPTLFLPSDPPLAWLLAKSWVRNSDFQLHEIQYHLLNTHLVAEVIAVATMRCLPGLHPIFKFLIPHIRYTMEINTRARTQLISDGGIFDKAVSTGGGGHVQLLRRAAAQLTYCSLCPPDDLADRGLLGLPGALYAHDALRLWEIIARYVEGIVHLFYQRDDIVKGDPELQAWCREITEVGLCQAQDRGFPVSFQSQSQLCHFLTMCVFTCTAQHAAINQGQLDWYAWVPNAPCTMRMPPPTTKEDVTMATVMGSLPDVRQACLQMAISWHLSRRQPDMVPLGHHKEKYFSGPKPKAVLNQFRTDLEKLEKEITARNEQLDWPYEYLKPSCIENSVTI
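Hydroperoxide product was detected by ferrous iron/xylenol orange as the 573 to 405 nm absorbance ratio. Arachidonic acid at 40 uM (final) was turned over for 30 min at room temperature by 150 nM human 12hLO, pH 7.0 Hepes buffer, after 15 min compound preincubation.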
* marks the source's active call; other numbers are inactive results; ? = inconclusive; · = not tested or not shown; ! = a repeat was not active; [ ] = dose if it differs, or a comment. The call rests on the fitted dose curve; in most records, active means well fitted curve in the direction sought with a large enough effect; inconclusive means small, poorly fitted or top-dose-only effect, or another doubt; inactive means no such curve, though single readings can be large; an effect the other way counts as inactive or inconclusive. Unless noted, on the % scale 0 is the no-effect control and ±100 the full control effect; potency means the concentration at half of the fitted maximal effect.

SMILES	PLK1 PBD block	VDR inh	Sfp inh	ALOX12 inh
Fc1ccc(OCCSc2nc3ccccc3s2)cc1	·	·	·	0%
COc1ccc(C(C)=O)cc1Cn1cnc2c(cnn2C)c1=O	19µM*	?	3%	-5%
COC(=O)CSc1nnc(COc2ccc3ccccc3c2)o1	-17%	2%	1%	3%
Cc1ccc(C)c(S(=O)(=O)Nc2ccc(O)c3ccccc23)c1	24µM*	?	71µM*	?
CCC(=O)Nc1cccc(Oc2nc(C)cc(C)c2C#N)c1	4%	13%	-2%	6%
Cc1ccc(C)c(S(=O)(=O)Nc2ccc(O)c(C(=O)O)c2)c1	30µM*	?	13%	?
O=C1O/C(=C/c2ccccc2)c2ccccc21	7%	4%	-10%	-16%
COc1cccc(C(=O)Nc2ccc3c(cc2=O)[C@@H](NC(C)=O)CCc2cc(OC)c(OC)c(OC)c2-3)c1	4%	19%	-11%	·
c1ccc2c(c1)N1CCCN=C1N2CCN1CCCCC1	27µM*	-12%	11%	0%
CC(C)(C)c1cc[n+](/C(C(=S)NC2CC2)=C(/[O-])c2ccc(Cl)s2)cc1	-19%	?	56µM*	?
O=C(O)Cc1cc2ccccc2nc1C(=O)O	·	5%	79µM*	?
Cc1ccc2[nH]c(=O)c(CN(Cc3cccnc3)Cc3nnnn3CC3CCCO3)cc2c1 (stereo not given)	-14%	-11%	8%	12%
Cc1cc(Cl)ccc1OCCCC(=O)N1CCOCC1	-6%	-8%	8%	1%
O=C1C(Cl)=C(Nc2ccccc2)C(=O)c2ccccc21	-15%	3%	1%	-1%
Cn1cc(C(=O)NCC2CN(C(=O)c3ccccc3)CC23CN(c2ccccc2)C3)cn1 (stereo not given)	·	·	·	48%[176 µM]
C/C(Cc1ccccc1)=N\NC(=O)c1ccc(C(C)(C)C)cc1	·	·	·	100%
Fc1cccc(/C=N/Nc2ccc(Cl)nn2)c1	-10%	-9%	-22%	0%
O=C(NC(=S)Nc1ccc(N2CCOCC2)c(Cl)c1)C(c1ccccc1)c1ccccc1	27µM*	-16%	14%	?
CN(Cc1nccn1C)C(=O)c1cc(COc2cccc(C(F)(F)F)c2)on1	-12%	-8%	0%	1%
Cn1c(-c2sc3cc(C(F)(F)F)cnc3c2-c2ccccn2)n[nH]c1=S	-6%	-9%	-19%	?
Cc1ccc(C(=O)OCn2ncc(Cl)c(Cl)c2=O)cc1	?	?	?	0%
COc1ccc(Cl)cc1NC(=S)N(Cc1ccccc1C)CC1CCC(C(=O)O)CC1 (stereo not given)	30µM*	6%	56µM*	?
Cc1cc2c(c(SCC(N)=O)n1)C(=O)OC2	30µM*	-22%	22%	1%
NC(=O)c1c(N)sc2c1CCCC2	24µM*	-28%	25µM*	-9%
O=C(O)/C=C/C(=O)Nc1ccccc1-c1ccccc1NC(=O)/C=C/C(=O)O	-24%	-9%	7.9µM*	-14%
SMILES	PLK1 PBD block	VDR inh	Sfp inh	ALOX12 inh
COc1cc(/C=N/NC(=O)Cn2cnc3c2c(=O)n(C)c(=O)n3C)cc(OC)c1OC	3%	-11%	7%	11%
CC(C)N1C/C(=C/c2cccnc2)C(=O)/C(=C/c2cccnc2)C1	-10%	?	-2%	-14%
CCCCN(C)C1=Nc2cccc3cccc1c23	-7%	12%	2%	?
Cc1nc(NCCc2ccccc2)sc1C(=O)O	-10%	-14%	3%	-5%
O=C(OCC(=O)c1ccc(Cl)cc1Cl)c1ccccn1	-3%	-16%	·	?
CC(C)c1noc(CC2CCN(C(=O)Cc3ccsc3)CC2)n1	·	·	·	28%
COc1cc(O)c(C(CC(=O)N2CCN(c3ccccc3)CC2)c2ccc(N(C)C)cc2)c(OC)c1 (stereo not given)	-11%	-16%	89µM*!	1%
O=C(c1ccc(F)cc1)N(c1ccccc1F)C(CCc1ccccc1)c1nc2ccccc2[nH]1 (stereo not given)	·	·	·	5µM*
CC1CCc2c(sc(NC(=S)NC(=O)c3ccccc3)c2C#N)C1 (stereo not given)	24µM*	-6%	?	-10%
COc1ccccc1N1CC(C(=O)Nc2nnc(SCC(=O)N3CCCC3)s2)CC1=O (stereo not given)	?	-6%	·	-6%
CCCN1C(=O)[C@@H]2[C@@H](CCN2C(=O)CSCC(=O)O)N(Cc2cccs2)C1=O	·	·	·	32µM*
